Experiments:
Settings in all cases: concentration: 1 μM, replicates: in singlicate; n = 1
AXL = tested on: AXL
BIKE = tested on: T1, BIKE
T1 construct: gene BMP2K

BLK = tested on: BLK
BMPR1A = tested on: BMPR1A
BMPR1B = tested on: BMPR1B
BMPR2 = tested on: BMPR2
BMX = tested on: BMX
BRAF = tested on: BRAF
BRK = tested on: T2, BRK
T2 construct: gene PTK6

BRSK1 = tested on: BRSK1
BRSK2 = tested on: BRSK2
BTK = tested on: BTK
BUB1 = tested on: BUB1
CAMK1B = tested on: CAMK1B
CAMK1D = tested on: CAMK1D
CAMK1G = tested on: CAMK1G
CAMK1 = tested on: CAMK1
CAMK2A = tested on: CAMK2A
CAMK2B = tested on: CAMK2B
CAMK2D = tested on: CAMK2D
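Further: KINOMEscan kinase panel screen.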

Row | SMILES | %Inh (AXL) | %Inh (BIKE) | %Inh (BLK) | %Inh (BMPR1A) | %Inh (BMPR1B) | %Inh (BMPR2) | %Inh (BMX) | %Inh (BRAF) | %Inh (BRK) | %Inh (BRSK1) | %Inh (BRSK2) | %Inh (BTK) | %Inh (BUB1) | %Inh (CAMK1B) | %Inh (CAMK1D) | %Inh (CAMK1G) | %Inh (CAMK1) | %Inh (CAMK2A) | %Inh (CAMK2B) | %Inh (CAMK2D)
1 | Cc1cccc(-c2cc(-c3c[nH]nc3-c3ccccn3)ccn2)c1 [GW679395] | 0% | 0% | 32% | 0% | 2% | 1% | 0% | 8% | 4% | 0% | 0% | 0% | 28% | 5% | 10% | 0% | 7% | 0% | 0% | 5%
2 | COc1cc(Nc2nccc(N3CCC(NC(=O)C4COc5ccccc5O4)C3)n2)cc(OC)c1OC (stereo not drawn) [GSK1379761] | 17% | 57% | 16% | 0% | 0% | 26% | 16% | 0% | 2% | 9% | 0% | 53% | 53% | 25% | 8% | 8% | 21% | 8% | 0% | 9%
3 | COc1ccc(-c2coc3ccc(-c4nnc(SCc5cccc(C#N)c5)o4)cc23)cc1 | 21% | 0% | 0% | 14% | 17% | 18% | 28% | 0% | 10% | 0% | 10% | 0% | 0% | 6% | 23% | 8% | 26% | 0% | 0% | 7%
4 | Cl.NS(=O)(=O)c1cccc(Nc2cc(-c3ccc(F)cc3)n[nH]2)c1 [GW824645] | 0% | 0% | 23% | 7% | 0% | 45% | 0% | 33% | 0% | 0% | 0% | 0% | 36% | 0% | 0% | 0% | 0% | 0% | 0% | 0%
5 | Nc1ncnc2c1ncn2-c1cccc(F)c1 [SKF-97560] | 13% | 0% | 0% | 0% | 29% | 26% | 24% | 24% | 0% | 0% | 5% | 22% | 39% | 0% | 0% | 0% | 0% | 0% | 3% | 0%
6 | COc1cc2ncn(-c3cc(OCCCc4ccccc4)c(C(N)=O)s3)c2cc1OC [GSK205189] | 13% | 36% | 12% | 0% | 0% | 0% | 11% | 0% | 1% | 1% | 3% | 0% | 20% | 0% | 16% | 24% | 14% | 0% | 0% | 16%
7 | Fc1cccc(CSc2nnc(-c3ccc4c(c3)CCO4)o2)c1 | 0% | 0% | 0% | 1% | 5% | 0% | 0% | 7% | 2% | 0% | 0% | 33% | 25% | 0% | 0% | 2% | 6% | 16% | 24% | 0%
8 | O=C1NC(=O)C(c2ccccc2)=C1Nc1cccc(O)c1 [SB-390534] | 27% | 4% | 6% | 2% | 0% | 10% | 15% | 0% | 0% | 2% | 0% | 0% | 0% | 0% | 0% | 0% | 0% | 17% | 0% | 62%
9 | Nc1ncnc2c1ncn2-c1cccc2ccccc12 [SKF-97184] | 0% | 0% | 6% | 0% | 0% | 35% | 0% | 0% | 0% | 0% | 22% | 0% | 37% | 27% | 10% | 8% | 20% | 0% | 0% | 0%
10 | O=C(Nc1ccc2c(c1)OCO2)NC1CCN(c2ccnc(NCc3ccc(F)cc3)n2)CC1 [GSK1379859] | 2% | 7% | 43% | 0% | 0% | 0% | 3% | 0% | 4% | 0% | 0% | 0% | 7% | 0% | 16% | 0% | 16% | 0% | 0% | 7%
11 | O=C(Nc1n[nH]c2cc(-c3ccccc3F)ccc12)C1CC1 [SB-733371] | 16% | 41% | 0% | 21% | 24% | 0% | 0% | 0% | 0% | 22% | 0% | 0% | 0% | 0% | 0% | 0% | 0% | 2% | 0% | 0%
12 | O=c1cc(N2CCOCC2)nc2n(Cc3ccc(F)c(Cl)c3)ccn12 [GSK2297099] | 0% | 0% | 13% | 0% | 0% | 0% | 5% | 8% | 0% | 0% | 0% | 0% | 0% | 32% | 9% | 11% | 17% | 0% | 0% | 23%
13 | COc1ccc(-n2cnc3c(N)ncnc32)cc1 [SKF-97236] | 22% | 55% | 16% | 34% | 0% | 0% | 0% | 5% | 0% | 2% | 14% | 8% | 4% | 25% | 10% | 0% | 5% | 0% | 0% | 0%
14 | COc1ccc(Nc2nccc(N3CCC(NS(=O)(=O)c4ccc(NC(C)=O)cc4)C3)n2)cc1 (stereo not drawn) [GSK1379729] | 23% | 18% | 26% | 21% | 3% | 0% | 12% | 16% | 18% | 2% | 0% | 26% | 37% | 31% | 19% | 0% | 18% | 0% | 0% | 0%
15 | Cc1nnc(-c2ccc(C)c(-c3ccc(C(=O)O)cc3)c2)o1 [GW608005] | 0% | 0% | 31% | 0% | 0% | 0% | 0% | 0% | 0% | 2% | 8% | 0% | 17% | 8% | 4% | 0% | 2% | 0% | 0% | 0%
